# Screening results from PubChem.
# Shown are actives, neighbours in structure and some others; about 3.8% of the full set was active somewhere.
# tim10-1 inh: inhibits growth of tim10-1 mutant yeast. S. cerevisiae tim10-1 ts strain growth, BacTiter-Glo, 24 h. inhibition, % at 20 µM. 330,000 compounds, 2.2% hits. AID 463190;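 active = inhibition of at least 40%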;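 also: mutant grown at 25 °C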
# tim23-1 inh: growth inhibitors of tim23-1 mutant yeast | AID 463212 | S. cerevisiae tim23-1 growth, BacTiter-Glo luminescence, 24 h | inhibition, % at 20 µM | 330,000 compounds, 1.3% hits;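 active = growth inhibition of the mutant yeast at or above 50%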;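 also: temperature-sensitive mutant grown at 25 °C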
# Beta2AR agonist: activates human beta-2 adrenergic receptor causing internalization; P07550; Am2.2-beta2AR cells, FAP receptor internalization, flow cytometry; response, % (concentration not given with the values); 340,000 compounds, 0.43% hits;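 active = response above a set limit, near 3 SD of response in nonfluorescent compounds, cut at about 42% in these data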
# Target sequence (P07550 whole entry, looked up): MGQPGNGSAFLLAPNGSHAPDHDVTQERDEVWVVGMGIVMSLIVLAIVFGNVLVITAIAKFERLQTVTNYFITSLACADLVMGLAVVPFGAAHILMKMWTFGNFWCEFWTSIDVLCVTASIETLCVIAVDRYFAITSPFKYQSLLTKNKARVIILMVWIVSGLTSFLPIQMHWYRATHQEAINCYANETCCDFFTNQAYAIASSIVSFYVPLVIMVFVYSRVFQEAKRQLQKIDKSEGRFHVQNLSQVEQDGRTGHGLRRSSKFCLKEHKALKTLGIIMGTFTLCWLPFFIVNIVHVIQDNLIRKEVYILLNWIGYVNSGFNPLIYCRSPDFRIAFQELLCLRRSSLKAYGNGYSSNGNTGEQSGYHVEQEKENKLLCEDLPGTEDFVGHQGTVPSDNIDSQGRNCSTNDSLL
# PfHsp90 set2: reduces growth (ATP signal) of yeast expressing P. falciparum Hsp90; S. cerevisiae expressing PfHsp90, BacTiter-Glo ATP, 48 h; yeast lacking PDR1 and PDR3 efflux regulators; inhibition, % at 9.4 µM; 310,000 compounds, 0.32% hits;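 active = every replicate shows inhibition above about 80%, whatever the replicate mean, limit read from the data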
# TIM10 inh: inhibits growth of TIM10 yeast strain | 330,000 compounds, 1.4% hits | inhibition, % at 10 µM | S. cerevisiae TIM10 strain growth, BacTiter-Glo luminescence, 24 h;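 active = inhibition of 40% or more at the single tested concentration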;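 also: wild-type TIM10 isogenic control strain grown at permissive 25 °C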
# tim10-1 conf: confirmation of tim10-1 mutant yeast growth inhibitors | shares compounds with tim10-1 inh | S. cerevisiae tim10-1 ts strain growth, BacTiter-Glo, 24 h | inhibition, % at 20 µM | 7,400 compounds, 56% hits | AID 463213;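 active = inhibition of yeast growth at or above a set limit in either of two repeat tests at 20 µM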;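 also: tim10-1 mutant grown at permissive 25 °C to find synthetic lethal compounds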
# Hits are given with their value; – = inactive; · = no result given.
SMILES,tim10-1 inh,tim23-1 inh,Beta2AR agonist,PfHsp90 set2,TIM10 inh,tim10-1 conf
O=C(NNC(=O)c1ccccc1[N+](=O)[O-])c1csc(N2CCOCC2)n1,–,–,–,·,–,·
C/C(=N\Nc1ccc(F)cc1F)c1ccccc1O,–,–,–,–,–,·
CC(=O)Nc1ccc(S(=O)(=O)Nc2cccc(-c3nc4ccccc4o3)c2)cc1,–,–,–,–,–,·
OC(c1ccccc1)(c1ccccc1)c1nccc2ccccc12,·,·,–,–,·,·
CC(=O)N1CCN(c2nc(CC(C)C)c3c(c2C#N)CCC3)CC1,49.5,–,–,–,–,–
COCCCNc1c2c3c(cccc3[nH]c1=O)C(=O)c1ccccc1-2,41,–,–,–,–,–
Cc1cccc(-n2c(C)cc(/C=C3\NC(=O)NC3=O)c2C)c1,–,–,–,–,–,·
O=C(CCl)N(O)c1ccc(C=Cc2ccccc2)cc1,·,·,–,–,·,·
CCOC(=O)NC1(NC2CCCCC2)Oc2ccccc2O1,40,–,–,–,–,–
Cc1ccc(C(=O)Nc2sc3c(c2C(=O)O)CCCCC3)o1,41,–,–,–,–,35
Cc1cc(C(=O)Nc2ccc3ccccc3c2)c(C)o1,–,–,–,–,–,·
COc1ccccc1NS(=O)(=O)c1cc(NC(=O)C2CCCO2)ccc1C (stereo not given),–,–,–,–,–,·
Cc1ccc(C)c(OCc2cc(C(=O)N3CC[C@@H]4CCCC[C@H]4C3)no2)c1,–,–,–,–,–,·
N/C(=N\OC(=O)Oc1ccccc1)c1ccc([N+](=O)[O-])cc1,–,–,–,–,–,·
O=C(Nc1sc2c(c1C(=O)c1ccc(Cl)cc1)CCCC2)c1cccnc1,41,–,–,·,–,–
O=C(NCCc1cccnc1)c1cc(COc2ccc(F)cc2Cl)on1,45,–,–,–,–,–
COc1ccc(CCC(=O)NCC(=O)OCc2ccccc2)cc1,–,–,–,–,–,·
CSCc1ccc(C(=O)NC2CC(C)(C)Cc3c2cnn3-c2ccc(F)cc2)o1 (stereo not given),41,–,–,–,–,–
CCOC(=O)c1ccc(NC(=O)CC2COc3ccccc3O2)cc1 (stereo not given),40.6,–,–,–,–,–
COCc1cc(C)n(CC(=O)Nc2ccc3c(c2)OCO3)c(=O)c1C#N,–,–,–,–,–,·
C=CCC1NS(=O)(=O)OC(CCc2ccccc2)C1O (stereo not given),–,–,–,–,–,·
Cc1ccc(Nc2n[nH]c(=S)s2)cc1F,·,·,–,–,·,·
N#C/C(=C/c1ccc(-c2ccc(Br)cc2)o1)C(=O)NC1CCCCC1,–,–,–,–,–,·
Cc1ccc(S(=O)(=O)N2[C@@H](c3ccc(Br)cc3)C(C(=O)O)=CC[C@H]2c2ccc(Cl)c(Cl)c2)cc1,–,–,–,–,–,·
O=C(O)c1ccccc1C(=O)N1N=C2/C(=C/c3cccc([N+](=O)[O-])c3)CCCC2C1c1cccc([N+](=O)[O-])c1 (stereo not given),44,–,–,–,–,–
SMILES,tim10-1 inh,tim23-1 inh,Beta2AR agonist,PfHsp90 set2,TIM10 inh,tim10-1 conf
CON(c1nc(Cl)nc(N(C)C)n1)S(=O)(=O)c1ccc(C)cc1,–,–,–,–,–,·
Cc1ccc(F)cc1NC(=O)COC(=O)C1CCN(c2ccc(C(F)(F)F)cn2)CC1,–,–,–,·,–,·
O=C(C1CCN(CCc2ccccc2)CC1)N1CCOCC1,·,·,–,·,·,·
COc1ccc(-c2nc3ccccn3c2NCc2ccc3c(c2)OCO3)cc1,42,–,–,–,–,–
CN(C)S(=O)(=O)c1ccc(-c2csc(N/N=C/c3ccco3)n2)cc1,–,–,–,–,–,·
COC(=O)C(CC(=O)c1ccc(Br)cc1)n1ccnc1 (stereo not given),72.2,–,·,·,–,43.6
COC(=O)c1ccccc1NC=C1C(=O)OC2(CCCCC2)OC1=O,–,–,–,–,–,·
O=C(CS(=O)(=O)c1ccccc1)c1cc2ccccc2oc1=O,42.4,–,–,–,–,–
COc1ccc(C(=O)NC(=S)Nc2ccc(CN3CCOCC3)cc2)cc1Cl,52.1,–,–,–,–,–
COc1ccc(Cn2c(=S)[nH]c3ccsc3c2=O)cc1,51,–,–,–,–,–
C=CCNC(=S)NNc1nc2c(c(=O)[nH]1)C1(CCCCC1)Cc1ccccc1-2,52.2,–,–,–,–,41.5
CC(=O)Nc1ncc(N=Nc2cccc(C(F)(F)F)c2)s1,–,–,–,–,–,·
CCOc1ccccc1-c1nc(CN2CCN(C(=O)c3ccco3)CC2)c(C)o1,40.8,–,–,–,–,–
O=C(c1cccc(S(=O)(=O)Nc2ccc(F)cc2)c1)N1CCCC1,–,–,–,–,–,·
O=C(COC(=O)C1CC2C=CC1C2)Nc1cccc(S(=O)(=O)N2CCCCCC2)c1 (stereo not given),49,–,–,–,–,–
CCCn1c(CC)nc([N+](=O)[O-])c1S(=O)(=O)c1ccccc1,54,–,–,–,–,43
O=C(NNC(=O)c1cc(-c2ccc(Cl)cc2)nc2ccccc12)c1csc(N2CCOCC2)n1,–,–,–,·,–,·
CCc1ccc(OCC(=O)c2c(O)c3ccccc3oc2=O)cc1,–,–,–,–,–,·
O=[N+]([O-])c1ccc(O)c(C=Nc2ccc3c(c2)OCCO3)c1,–,–,–,–,–,·
COc1ccc(S(=O)(=O)Nc2cccc3c2O[C@H](CN(C)C(=O)Nc2ccccc2)[C@@H](C)CN([C@H](C)CO)C3=O)cc1,–,–,–,–,–,·
CN1C[C@@H]2[C@@H]3C(=O)N(Cc4ccccc4)C(=O)[C@@H]3[C@](Cc3ccccc3)(C1=O)N2C(=O)c1ccc(Br)cc1,·,·,–,–,·,·
CCOc1ccc2cc(C#N)c(SCC(=O)N3CCOCC3)nc2c1,43,–,–,·,–,–
Cc1ccc(CNC(=O)C2CCCN2C(=O)Nc2ccc(F)cc2)cc1 (stereo not given),–,–,–,–,–,·
CCOC(=O)C1=NNC(C(=O)c2ccc(C)cc2)C1c1ccc(OC)cc1 (stereo not given),41,–,–,–,–,–
CCc1ccc(CNC(=O)C2CCCN(S(=O)(=O)N(CC)c3ccccc3)C2)cc1 (stereo not given),–,–,–,–,–,·
SMILES,tim10-1 inh,tim23-1 inh,Beta2AR agonist,PfHsp90 set2,TIM10 inh,tim10-1 conf
CCOC(=O)c1c(S(=O)(=O)NCc2ccc(C)o2)c(C)n(C)c1C,–,–,–,–,–,·
CCOC(=O)CSc1cc(C)c(C#N)c2nc3ccccc3n12,41.2,–,–,–,–,–
C/C(=N\NC(=S)Nc1c(C)cccc1C)c1cc2ccccc2o1,41.8,–,–,–,–,–
CC(C)c1ccc(NC2=CC(=O)CC(C)(C)C2)cc1,41,–,–,–,–,–
COCCn1nnnc1C(CC(C)C)N1CCN(c2nc3ccccc3s2)CC1 (stereo not given),44,–,–,–,–,32
Cc1nn(-c2nnc(NC3CCCCC3)nn2)c(C)c1Br,45,–,–,–,–,34
CCc1nc(C)cn1S(=O)(=O)c1cc(Br)c(C)cc1OC,44,–,–,–,–,–
Cc1[nH]c2ccc(C(=O)OC(C)C(=O)N(C)c3ccccc3)cc2c1C (stereo not given),–,–,–,–,–,·
CCOc1cc(N2CCOCC2)c(OCC)cc1NC(=O)c1ccc2ccccc2n1,44.8,–,–,–,–,–
CC(=O)Nc1ccc(OS(=O)(=O)c2c(C)cc(C)cc2C)cc1,46,–,–,–,–,31
O=C(N/N=C/c1cccc(Br)c1)C1CC(=O)N(c2ccccc2)C1 (stereo not given),–,–,–,–,–,·
